Assay results as given in PubChem BioAssay (NCI).
The panel holds about 83,000 compounds, 20% with a hit somewhere; the sample as a whole holds those more often.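 Values shown are percent growth following 48 h exposure of cells in 96-well plates to a single concentration of compound; below 10 was considered active.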 Activity calls are given as the source filed them.

Test system: HL-60(TB) leukemia
Assay: NCI-60 one-dose screen, 48 h (100 = growth as untreated, 0 = no growth, -100 = all killed)
Details: 10 µM unless noted

SMILES | growth
C/C=C/CSC(C)(C)C(=O)NC | 98.7% (inactive)
O=C1/C(=C/c2ccc([N+](=O)[O-])s2)Oc2ccc(Cl)cc21 | -20.6% (active)
O=C(Nc1nc(C(=O)N2CCN(C(c3ccccc3)c3ccccc3)CC2)cs1)c1ccc(NC2CCCCC2)c([N+](=O)[O-])c1 | 98.5% (inactive)
Cc1ccc(C2Oc3ccccc3C3CC(c4cccs4)=NN32)cc1 (stereo not given) | 97.4% (inactive)
CCCC/C(=N\N=C(N)N)c1ccc(F)cc1 | -30.9% (active)
O=C(CCCCCCN1CC(=O)N2[C@@H](c3ccc(Cl)c(Cl)c3)c3[nH]c4ccccc4c3C[C@H]2C1=O)NO | -11.8% (active)
COc1cc2c(cc1-c1c(C)noc1C)ncc1nc(C3CCCCC3)n([C@H](C)COC(F)F)c12 | 31% (inactive)
O=C(NCc1cn(Cc2cccc(Oc3ccccc3)c2)nn1)c1cccnc1NCc1ccc(Cl)cc1 | 3.88% (active)
Cc1cccc(NC(=O)CSc2nc3ccccc3[nH]2)c1 | 101% (inactive)
NNc1ccc(Cl)cc1Cl | 8.29% (active)
CC(=O)N=c1ccc2nc3c(cc(N)c4ccccc43)oc-2c1 | -82.9% (active)
CC(C)CCN(CCC(C)C)CC(O)c1cc2c(c3ccccc13)CCCC2 (stereo not given) | 78.6% (inactive)
COc1ccc(C2Nc3ccccc3-n3cccc32)cc1 (stereo not given) | 113% (inactive)
CCOC(=O)C1C(=O)C=C(c2cc(OC)c(OC)c(OC)c2)CC1c1sc(N(C)Cc2ccccc2)nc1Cl (stereo not given) | 80.4% (inactive)
C/C=C(\C)C(=O)N[C@H]1C(O)C[C@]2(C)C3CC[C@@]4(C)C(CC[C@@H]4C(C)N(C)C)C3CCC2C1O (stereo not given in full) | 5.7% (active)
O=C(/C=C/c1ccc(Br)cc1)c1ccccc1 | 81.5% (inactive)
O=CNc1ccc2c(c1)Cc1cccc(NC=O)c1-2 | 70.6% (inactive)
O=C(N/N=C/c1c(Cl)cccc1Cl)c1ccccc1Nc1ccnc(C(F)(F)F)c1 | 96.5% (inactive)
COc1ccc(N2CCN(c3nc(-c4cc(OC)c(OC)c(OC)c4)nc4ccccc34)CC2)cc1 | 44.4% (inactive)
CCOC(=O)c1c2c(c(C)n1Cc1ccc(OC)cc1)-c1nc(N)ncc1CC2 | 68.8% (inactive)

SMILES | growth
CCN(CC)S(=O)(=O)c1ccc2[nH]c(=O)cc(C(=O)Nc3ccc(OC)cc3OC)c2c1 | 101% (inactive)
S=C=Nc1ccc2ccccc2c1 | 91.7% (inactive)
O=C1OC(Cc2ccccc2)C1c1ccccc1 (stereo not given) | 84.7% (inactive)
Cc1ccccc1C[P+](c1ccccc1)(c1ccccc1)c1ccccc1 | 1.16% (active)
NS(=O)(=O)c1ccc(N=Nc2ccc(-c3nn4cc(-c5ccccc5)nc4s3)cc2)cc1 | 91.5% (inactive)
CC(=O)N[C@H](C(=O)N[C@@H](CCCNC(=N)N)C(=O)N[C@@H](CCCCN)C(=O)N[C@@H](CCCNC(=N)N)C(=O)N[C@]1(C)CCCCCC/C=C\CCC[C@@](C)(C(=O)N[C@@H](CCCNC(=N)N)C(=O)N[C@@H](CCC(=O)O)C(=O)N[C@@H](CC(C)C)C(=O)N[C@H](C(=O)N[C@@H](CCC(=O)O)C(N)=O)C(C)C)NC(=O)[C@H](CCC(N)=O)NC(=O)[C@H](CC(C)C)NC(=O)[C@H](CC(C)C)NC(=O)[C@H](CCCNC(=N)N)NC(=O)[C@H](CCCNC(=N)N)NC(=O)[C@H](CC(C)C)NC1=O)C(C)C | 15.9% (inactive)
Clc1nc(Cl)c2ncn(CCOCCn3cnc4c(Cl)nc(Cl)nc43)c2n1 | -70.6% (active)
Cc1c(-c2ccc(C3CCCCC3)cc2)nc2ccc(F)cc2c1C(=O)O | 24.8% (inactive)
Fc1ccc2nc(-c3ccc(-c4noc(-c5ccc(Cl)cc5)n4)cc3)[nH]c2c1 | 88.7% (inactive)
COc1ccc(/C=N/NC(=O)c2cnn3c2NC(c2ccccc2)C3)cc1OC1CCCC1 (stereo not given) | 101% (inactive)
O=C(CCN1C(=O)/C(=C/c2ccc(O)cc2)SC1=S)Nc1ccc(Cl)cc1 | 65.5% (inactive)
COc1ccc(-c2nnc(SCC(=O)Nc3ccc(C(=O)/C=C/c4ccc(OC)c(OC)c4)cc3)o2)cc1 | 74.7% (inactive)
Nc1ccc(Sc2ccc3c4c2cccc4c(=O)n2c4ccccc4nc32)cc1 | 18.2% (inactive)
Cn1ccc2c3c(ccc21)CC3=O | 113% (inactive)
Cc1cc(NCc2cc(Nc3ccnc4cc(Cl)ccc34)ccc2F)nc(N2CCN(C)CC2)n1 | -46.6% (active)
CC(=O)Nc1ccc(/C=N/N2CCCCCC2)cc1 | 95.1% (inactive)
CCN1CCN(c2nc(NNC(=O)Cc3ccccc3)nc(N3CCN(C(c4ccccc4)c4ccccc4)CC3)n2)CC1 | -53.9% (active)
CC(=Nc1ccccc1)C1=C(O)C(Cc2ccccc2)NC1=O (stereo not given) | -52.3% (active)
N#Cc1ccc(O)c(C2=NCC(c3cccc(Oc4ccccc4)c3)O2)c1 (stereo not given) | -8.73% (active)
COc1ccc(C2=C(Nc3ccc(C(=O)Nc4ccccc4)cc3)C(=O)N(C)C2=O)cc1 | 69.9% (inactive)
